Measured values published in PubChem BioAssay (NCI).
The panel holds about 79,000 compounds, 15% with a hit somewhere; the sample as a whole holds those more often. Calls of active or inactive are those of the source. Rule as the data show it: active = growth inhibition above about 70%; inactive = the rest.

Key:
[1] = NCI Yeast Anticancer Drug Screen. Data for the sgs1 mgt1 strain (AID 161);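 also: 0% = growth of cultures given vehicle only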; conditions: S. cerevisiae sgs1 mgt1 strain, stronger effect = higher value
In short: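 Mutant yeast exposed to compound; growth scored against vehicle-only wells.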

[2] = NCI Yeast Anticancer Drug Screen. Data for the CLN2oe strain (AID 163);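 also: 0% = growth of vehicle-only control cultures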; conditions: S. cerevisiae CLN2oe strain, stronger effect = higher value
In short: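 Here, growth inhibition in a cell-cycle-altered yeast strain after compound exposure was quantified against vehicle control growth.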

[3] = NCI Yeast Anticancer Drug Screen. Data for the cln2 rad14 strain (AID 165);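 also: 0% = growth equal to vehicle treated cultures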; conditions: S. cerevisiae cln2 rad14 strain, stronger effect = higher value
In short: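 Growth of compound-exposed yeast (cln2 rad14 genotype) measured and expressed as inhibition relative to vehicle.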

[4] = NCI Yeast Anticancer Drug Screen. Data for the bub3 strain (AID 167); conditions: S. cerevisiae bub3 mutant strain, stronger effect = higher value
In short: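 Growth of a checkpoint-deficient yeast mutant is measured after compound exposure. Values represent inhibition relative to vehicle.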

[5] = NCI Yeast Anticancer Drug Screen. Data for the wt2 strain (AID 169);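 also: 0% = growth of vehicle-treated yeast cultures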; conditions: S. cerevisiae wt2 strain growth inhibition, stronger effect = higher value
In short: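 Genetically defined yeast strains from a DNA-repair/cell-cycle panel were used. Compound-exposed yeast growth was measured, and the inhibition was calculated relative to vehicle treatment.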

[6] = NCI Yeast Anticancer Drug Screen. Data for the mlh1 strain (AID 171);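 also: 0% = growth of vehicle-treated control cultures of the same strain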; conditions: S. cerevisiae mlh1 strain growth inhibition, stronger effect = higher value
In short: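 Here the genetically defined yeast mutant is grown with each compound, and the extent to which its growth falls below that of vehicle-exposed cells is reported.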

[7] = NCI Yeast Anticancer Drug Screen. Data for the sgs1 strain (AID 173);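 also: 0% = growth of vehicle-only control cultures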; conditions: S. cerevisiae sgs1 mutant, stronger effect = higher value
In short: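 Relative growth inhibition, referenced to vehicle, was determined in a yeast strain with a defined alteration affecting DNA damage repair or cell cycle control after compound exposure.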

[8] = NCI Yeast Anticancer Drug Screen. Data for the mlh1 rad18 strain (AID 175); conditions: S. cerevisiae mlh1 rad18 strain growth inhibition, stronger effect = higher value
In short: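 In this whole-cell yeast screen, a strain with altered DNA damage repair is challenged with compound, and its growth is measured against matched vehicle-treated controls.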

[9] = NCI Yeast Anticancer Drug Screen. Data for the rad18 strain (AID 177); conditions: S. cerevisiae rad18 mutant growth inhibition, stronger effect = higher value
In short: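 Screen uses a yeast strain with a defined lesion in DNA damage repair; compound effect is read as loss of growth compared to untreated vehicle cultures.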

[10] = at 5.0 µM (retest, dose inferred, filed as 0.5)
[11] = at 50.0 µM (retest, dose inferred, filed as 5.0)

Measured: growth inhibition

Cc1ccc2ccc3cccc4ccc1c2c34
active: [8]; at 50.0 µM 70.3% | [9]; at 100.0 µM 82%
inactive: [1]; [10] -3% | [1]; [11] 20% | [1]; at 50.0 µM 10.6% | [2]; at 1.2 µM -7% | [2]; at 3.7 µM -2% | [2]; at 11.0 µM -4% | [2]; at 33.0 µM -13% | [2]; at 100.0 µM 13% | [3]; [10] -3% | [3]; [11] 6% | [3]; at 50.0 µM 14.2% | [4]; at 1.2 µM -1% | [4]; at 3.7 µM 0% | [4]; [10] 2% | [4]; at 11.0 µM 2% | [4]; at 33.0 µM 26% | [4]; [11] 44% | [4]; at 50.0 µM 61.5% | [4]; at 100.0 µM 58% | [5]; at 1.2 µM -1% | [5]; at 3.7 µM 7% | [5]; at 11.0 µM -3% | [5]; at 33.0 µM -2% | [5]; at 100.0 µM 18% | [6]; at 1.2 µM -2% | [6]; at 3.7 µM -2% | [6]; at 11.0 µM -5% | [6]; at 33.0 µM 3% | [6]; at 100.0 µM 30% | [7]; at 1.2 µM -3% | [7]; at 3.7 µM -1% | [7]; at 11.0 µM 2% | [7]; at 33.0 µM 23% | [7]; at 100.0 µM 42% | [8]; [10] -3% | [8]; [11] 52% | [9]; at 1.2 µM -4% | [9]; at 3.7 µM 0% | [9]; at 11.0 µM 11% | [9]; at 33.0 µM 60%
